The text below walks through data of PubChem BioAssay (Tox21).

This experiment addresses Muscarinic acetylcholine receptor M1 (Homo sapiens) (UniProt P11229). Briefly: Cholinergic receptor muscarinic 1 (CHRM1) small molecule agonists, cell-based qHTS assay (AID 1963589). Note: nearly all actives have a fitted effect of over 35% in size. The method, boiled down: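 Calcium flux read-out: kinetic fluorescence at 1 sec intervals after pin-tool compound addition to dye-loaded CHRM1-CHO cells (human M1). Agonist mode; 15 concentrations tested in triplicate independent runs.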
In general terms: Quantitative high-throughput screening tests each substance at several concentrations.

Where “and” joins values, the source holds several entries; their conditions need not be identical. Identical values can stand only once. Calls of active or inactive are those of the source. Entries that show only a call come without a potency. Calls come from the whole dose curve.
Potency is the fitted concentration of half-maximal effect.

Sequence of Muscarinic acetylcholine receptor M1 (Homo sapiens) (P11229 whole entry, looked up): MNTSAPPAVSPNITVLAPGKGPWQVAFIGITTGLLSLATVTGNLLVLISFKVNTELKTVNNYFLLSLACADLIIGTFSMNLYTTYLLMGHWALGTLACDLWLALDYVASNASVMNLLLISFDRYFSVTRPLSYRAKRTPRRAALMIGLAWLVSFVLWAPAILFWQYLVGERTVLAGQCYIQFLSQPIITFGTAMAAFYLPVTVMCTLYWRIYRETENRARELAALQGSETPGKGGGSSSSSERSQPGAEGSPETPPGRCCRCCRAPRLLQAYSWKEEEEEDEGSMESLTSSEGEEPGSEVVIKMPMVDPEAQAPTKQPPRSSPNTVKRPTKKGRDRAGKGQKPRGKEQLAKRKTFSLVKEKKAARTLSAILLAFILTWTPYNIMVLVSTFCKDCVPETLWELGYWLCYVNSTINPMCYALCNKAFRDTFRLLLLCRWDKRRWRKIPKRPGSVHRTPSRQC

Turning to `C=Cc1ccc(C)cc1`, the Potency result was “inactive”.
To `CCCCCCCCCCCCCCCC(=O)OC(C)C` belongs “inactive”; to `O=c1[nH]c(=O)n([C@H]2C[C@H](O)[C@@H](CO)O2)cc1Br`, “inactive”.
To `C=C[Si](OCCOC)(OCCOC)OCCOC` belongs “inactive”; to `CNC[C@H](O)[C@@H](O)[C@H](O)[C@H](O)CO`, “inactive”.
`CC(C)OP(=O)(CP(=O)(OC(C)C)OC(C)C)OC(C)C`: the Potency result is “inactive”.
`CC(C)(C)C1CCC(O)CC1` (configuration not stated): the Potency entry is “inactive”.
As for `CCCCCCCCCCCC[N+](C)(C)C`, the figure is 27.5 µM (active) and 245 nM (active); as for `COc1ccc(OC)cc1`, “inactive”; as for `CCCCCC(=O)O`, “inactive”.
As to `CCCCCCCC(=O)OCC(COC(=O)CCCCCCC)OC(=O)CCCCCCC`, the Potency entry is “inactive”.
Consider `CC(=O)OCC(=O)[C@@]12N=C(C)O[C@@H]1C[C@H]1[C@@H]3CCC4=CC(=O)C=C[C@]4(C)[C@H]3[C@@H](O)C[C@@]12C`, for which the Potency result was “inactive”.
To `C=CCNCC=C` belongs “inactive”; to `CCOCCO`, “inactive”.
As for `Cc1ccccc1C=O`, the entry is “inactive”; as for `CCCCCCCC/C=C\CCCCCCCC(=O)O`, “inactive”.
To `O=c1c(O)c(-c2ccc(O)cc2)oc2cc(O)cc(O)c12` belongs “inactive”; to `CCC(C)(O)CCCC(C)C` (configuration not stated), “inactive”.
With `CN(C)C`, the Potency entry is “inactive”.
`NCCOCCO`: the Potency result is “inactive”.
As to `COc1cc(C=O)ccc1O`, the Potency entry was “inactive”.
Turning to `O=C(O)C1=NN(c2ccc(S(=O)(=O)O)cc2)C(=O)C1`, the Potency result is “inactive”.
To `O=C1CCCCCCCCCCC1` belongs “inactive”.
As for `C/C=C1/CC2C=CC1C2` (configuration not stated), the entry is “inactive”.
Regarding `Cc1cccc([N+](=O)[O-])c1C`, the Potency entry was “inactive”.
As for `CC(C)Cc1ccccc1`, the entry is “inactive”; as for `CCCCCCC(=O)O`, “inactive”; as for `C[C@]12C[C@H](O)[C@H]3[C@@H](CCC4=CC(=O)CC[C@@]43C)[C@@H]1CC[C@@H]2C(=O)CO`, “inactive”.
To `CCCCC(CC)COC(=O)C(C#N)=C(c1ccccc1)c1ccccc1` (configuration not stated) belongs “inactive”; to `O=C(OCCOCCOC(=O)c1ccccc1)c1ccccc1`, “inactive”.
With `CCCCCCCCCCO`, the Potency entry is “inactive”.
For the compound `CCCCC(CC)CO` (configuration not stated), the Potency result was “inactive”.
As for `C=C(C)C(=O)OCC(C)C`, the entry is “inactive”; as for `CCCCOC(=O)COc1ccc(Cl)cc1Cl`, “inactive”; as for `OCc1ccc(Cl)cc1Cl`, “inactive”.
Take `O=C(/C=C/C=C/c1ccc2c(c1)OCO2)N1CCCCC1`: the Potency entry was “inactive”.
As to `C=CCCCCCCCCC(=O)O`, the Potency entry was “inactive”.
Consider `CN(C)CCCN`, for which the Potency result was “inactive”.
As for `CC(C)CCCCCCCOC(=O)CCCCC(=O)OCCCCCCCC(C)C`, the entry is “inactive”; as for `CN1C(=O)CC[C@H]1c1cccnc1`, “inactive”; as for `O=C(c1cc(O)c(O)c(O)c1)c1ccc(O)c(O)c1O`, “inactive”.
`OC1CCCCC1`: the Potency result was “inactive”.
As for `COC(=O)CCCCC(=O)OC`, the entry is “inactive”; as for `Cc1cccc2ccccc12`, “inactive”; as for `O=C(c1ccccc1)c1ccc(O)c(O)c1O`, “inactive”.
As for `O=c1[nH]nnc2ccccc12`, the entry is “inactive”; as for `CC(O)CC(C)(C)O` (configuration not stated), “inactive”; as for `Brc1ccc(Br)c(Br)c1`, “inactive”.
As for `c1ccc2ccccc2c1`, the entry is “inactive”; as for `NNc1ccc(C(=O)O)cc1`, “inactive”.
Turning to `CCCCC(CC)COC(=O)c1ccc(C(=O)OCC(CC)CCCC)cc1` (configuration not stated), the Potency entry is “inactive”.
As for `CCCCCNCCCCC`, the entry is “inactive”; as for `CCOC(=O)/C=C\C(=O)OCC`, “inactive”.
As for `c1ccc2n[nH]nc2c1`, the entry is “inactive”.
To `Cc1ccc(Cl)cc1` belongs “inactive”.
With `Nc1ccc(S(=O)(=O)Nc2cnc3ccccc3n2)cc1`, the Potency result was “inactive”.
Take `OC[C@H]1O[C@@H](Oc2ccc(O)cc2)[C@H](O)[C@@H](O)[C@@H]1O`: the Potency entry is “inactive”.
Turning to `CCC(O)OCCCOC` (configuration not stated), the Potency entry is “inactive”.
To `CC(=O)c1nccs1` belongs “inactive”.
Take `Cc1ccc(C)c(O)c1C`: the Potency result was “inactive”.
On to `CCCCCCCCC/C=C/CC1CC(=O)OC1=O` (configuration not stated), for which the Potency entry is “inactive”.
As for `O=C(O)c1[nH]n(-c2ccc(S(=O)(=O)O)cc2)c(=O)c1N=Nc1ccc(S(=O)(=O)O)cc1`, the Potency result is “inactive”.
